# Laboratory results: PubChem BioAssay (EPA / NIEHS)
# Several values for one entry are separate records, joined by “and”; a condition that tells them apart may be missing. Equal values may be shown once. Inconclusive results are not listed. Some compounds were tested as several samples or in several runs, with calls that do not always agree. Activity calls are given as the source filed them. The calls were made as follows: active = hit-call score of the fitted dose curve at least 0.9, where 1 is the maximum; inconclusive = response in the unintended direction; inactive = score below 0.9.
# How the values were obtained:
# [1] = Tanguay_ZF_120hpf_ActivityScore_legacy: (Legacy) Oregon State University Tanguay Lab 120 Hour Post-fertilization zebrafish Assay Score for Activity (AID 2283742);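 as to AC50: dechorionated Tropical 5D wild-type zebrafish embryos held singly per well; static exposure from 6 hpf until 120 hpf at 28 °C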
# Procedure, shortened: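 In this whole-embryo screen, dechorionated zebrafish were exposed from 6 hpf until 120 hpf at 28C under a 0.64% DMSO vehicle. Developmental malformations and death were recorded by brightfield microscopy as binary endpoints.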
# [2] = target: Luciferin 4-monooxygenase (Photinus pyralis) (UniProt P08659); assay: CCTE_Simmons_QuantiLum_inhib_2: CCTE's Firefly Luciferase Inhibition Assay, Simmons Lab (AID 2283767);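 as to AC50: potency for inhibitors that lower luciferase luminescence relative to DMSO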
# Procedure, shortened: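 Eight-point titrations of each chemical, 5 nM–87.5 uM final in 0.5% DMSO, were run in three biological replicates against recombinant luciferase for 30 min at 37C. Bioluminescence signal loss, read on reagent injection, gave the inhibition endpoint.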
# [3] = ArunA_CellTiter_hNC: Viability Assessment in the ArunA Biomedical's Oris Neural Crest (hNC) Cell Migration Assay (AID 2283752)
# Procedure, shortened: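 Cytotoxicity endpoint run alongside the migration assay: neural crest cells on Matrigel, 60,000 per well, preincubated 16 h at 37C, treated 72 h; CellTiter Aqueous One signal loss relative to DMSO.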
# [4] = ArunA_Migration_hNP: ArunA Biomedical's Oris Neuroprogenitor (hNP) Cell Migration Assay (AID 2283754)
# Procedure, shortened: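 Readout is calcein-AM fluorescence (ex494/em517) of cells migrating into the detection zone, relative to DMSO. hNP1 cells (H9-derived) grown on Matrigel behind stoppers 16 h, then stoppers pulled and chemical applied 72 h; cytochalasin D as control.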
# [5] = ArunA_NOG_BranchPointsPerNeurite: ArunA Biomedical's Neurite Outgrowth (NOG) Assay for Branch Points Per Neurite (AID 2283759)
# Procedure, shortened: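 Automated image analysis traced neurites (processes >10 um) from valid cell bodies after Hoechst and βIII-tubulin staining. hNN cells from H9 embryonic stem cells, 48 h exposure. Fitted bidirectionally against DMSO.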
# [6] = ArunA_CellTiter_hNP: Viability Assessment in the ArunA Biomedical's Oris Neural Crest (hNC) Cell Migration Assay (AID 2283753)
# Procedure, shortened: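 Viability read with CellTiter 96 Aqueous One after 72 h chemical exposure of human hNP1 neuroprogenitors, which were plated on Matrigel in LIF/bFGF medium 16 h beforehand. Endpoint fitted in positive direction relative to DMSO.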
# [7] = ArunA_NOG_NucleusCount: ArunA Biomedical's Neurite Outgrowth (NOG) Assay for Nucleus Count (AID 2283756)
# Procedure, shortened: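 Viable neuron count, from Hoechst nuclei passing size and intensity gates, imaged at 20x on differentiated H9-derived human neurons. Exposure lasted 48 h from seeding; activity was scored relative to DMSO.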
# [8] = ArunA_NOG_NeuritesPerNeuron: ArunA Biomedical's Neurite Outgrowth (NOG) Assay for Neurites Per Neuron (AID 2283758)
# Procedure, shortened: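 Differentiated human H9-derived neurons exposed to chemicals for 48 h from seeding, then stained with Hoechst and βIII-tubulin/DyLight 488. Automated imaging counted neurites (processes >10 um) per valid neuron; loss of signal versus DMSO scored.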
# [9] = ArunA_Migration_hNC: ArunA Biomedical's Oris Neural Crest (hNC) Cell Migration Assay (AID 2283755)
# Procedure: ArunA_Migration_hNC is a cell-based, single-readout assay that uses human H9-derived embryonic neural crest stem cells (hNC). Measurements were taken 72 hours after chemical dosing in a 96-well plate.ArunA_Migration_hNC is an assay component measured from the ArunA_Migration_hNC assay. It is designed to make measurements of cell migration, a form of distribution reporter, as detected with fluorescence intensity signals by HCS Fluorescent Imaging technology. Data from the assay component ArunA_Migration_hNC was analyzed at the endpoint, ArunA_Migration_hNC, in the positive analysis fitting direction relative to DMSO as the negative control and baseline of activity. […]
# To assess the hNP and hNC migration and cell titer endpoints, 60,000 cells per well were plated onto Matrigel in basal growth medium with LIF and bFGF in a 96-well plate format. […] Cell viability in the detection zone was quantitated using a Flexstation3 microplate reader (ex494 nm/em 517 nm). Corresponding cell titer endpoints were assessed for the hNP and hNC cells using the Promega CellTiter Aqueous One Solution Cell Proliferation Assay (Cat no. G3581; CellTiter 96). Finally, to gain insight into the mechanisms by which cells migrate into the detection zone, Ki-67 expression was quantified for 10 additional chemicals in the hNP and hNC systems. […]
# [10] = ArunA_NOG_NeuriteLength: ArunA Biomedical's Neurite Outgrowth (NOG) Assay for Neurite Length (AID 2283757)
# Procedure, shortened: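 Total neurite length per neuron, from traced βIII-tubulin-labelled processes longer than 10 um on viable Hoechst-gated cells, was scored as decrease from DMSO. Cells were hESC (H9)-derived neurons given 48 h chemical exposure immediately after seeding.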
# Chain of Luciferin 4-monooxygenase (Photinus pyralis) (P08659 whole entry, looked up): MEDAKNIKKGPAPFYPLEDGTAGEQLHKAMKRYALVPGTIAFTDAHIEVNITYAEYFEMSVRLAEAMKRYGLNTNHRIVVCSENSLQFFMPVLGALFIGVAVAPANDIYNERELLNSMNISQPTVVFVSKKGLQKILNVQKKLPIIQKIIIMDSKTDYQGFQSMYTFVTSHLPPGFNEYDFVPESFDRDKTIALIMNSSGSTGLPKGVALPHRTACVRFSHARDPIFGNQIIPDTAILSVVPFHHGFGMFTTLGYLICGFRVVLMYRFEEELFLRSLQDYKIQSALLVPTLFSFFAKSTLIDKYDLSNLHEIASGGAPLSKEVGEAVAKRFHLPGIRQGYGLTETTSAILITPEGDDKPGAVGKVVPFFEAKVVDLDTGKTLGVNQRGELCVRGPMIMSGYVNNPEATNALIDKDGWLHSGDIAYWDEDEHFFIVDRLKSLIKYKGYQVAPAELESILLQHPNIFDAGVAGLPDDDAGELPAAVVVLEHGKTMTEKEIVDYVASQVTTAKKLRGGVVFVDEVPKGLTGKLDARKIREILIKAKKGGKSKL
compound,measurement,setting,value
O=C(O)C(F)(F)C(F)(F)C(F)(F)C(F)(F)C(F)(F)C(F)(F)F,outcome,[1],inactive
same,outcome,[2],inactive
O=C(O)C(Cl)(Cl)Cl,outcome,[1],inactive
Cn1sc(Cl)cc1=O,AC50,[1],39.8 µM (active)
CC(C)(c1ccccc1)c1ccc(O)c(C(C)(C)c2ccccc2)c1,outcome,[1],inactive
same,outcome,[2],inactive
O=C(O)C(F)(F)C(F)(F)C(F)(F)C(F)(F)C(F)(F)C(F)(F)C(F)(F)C(F)(F)C(F)(F)C(F)(F)F,outcome,[1],inactive
ClCC(Cl)CCl,outcome,[1],inactive
same,outcome,[3],inactive
same,outcome,[4],inactive
same,outcome,[5],inactive
CN(C)N=O,outcome,[1],inactive
ClC1(Cl)C2(Cl)C3(Cl)C4(Cl)C(Cl)(Cl)C5(Cl)C3(Cl)C1(Cl)C5(Cl)C24Cl (configuration not stated),outcome,[1],inactive
same,outcome,[6],inactive
same,outcome,[4],inactive
same,outcome,[7],inactive
same,outcome,[8],inactive
same,outcome,[5],inactive
C[C@]12CCC(=O)C[C@@H]1CC[C@@H]1[C@@H]2CC[C@]2(C)[C@@H](O)CC[C@@H]12,outcome,[1],inactive
O=c1[nH]c(=O)[nH]c(=O)[nH]1,outcome,[1],inactive
C=CC(=O)OCCCCCC(C)C,outcome,[1],inactive
O=C1C2(Cl)C3(Cl)C4(Cl)C(Cl)(Cl)C5(Cl)C3(Cl)C1(Cl)C5(Cl)C24Cl (configuration not stated),AC50,[1],71 µM (active)
O=C(Nc1ccc2[nH]ccc2c1)c1cc2cc(F)ccc2n1Cc1cccc(F)c1,outcome,[1],inactive
same,AC50,[2],33.3 µM (active)
C=C(C)C(=O)[O][Sn]([CH2]CCC)([CH2]CCC)[CH2]CCC,AC50,[1],1.54 µM (active)
CC(=O)[O][Hg][c]1ccccc1,AC50,[1],0.111 µM (active)
COc1cc(-c2ccc(N)c(OC)c2)ccc1N,AC50,[1],3.57 µM (active)
same,outcome,[1],inactive
CCN1CCC2(CC1)COc1cc3c(cc12)N(C(=O)c1ccc(-c2ccc(-c4nnc(C)o4)cc2C)cc1)CC3,outcome,[1],inactive
O=[N+]([O-])c1ccc(O)c([N+](=O)[O-])c1,AC50,[1],29.6 µM (active)
CC(C)(OO)c1ccccc1,outcome,[1],inactive
NC(=O)O,outcome,[1],inactive
C[C@@H]1C[C@@H]([C@H](O)CC2CC(=O)NC(=O)C2)C(=O)[C@@H](C)C1,AC50,[1],17.9 µM (active)
CCC(=O)C(CC(C)N(C)C)(c1ccccc1)c1ccccc1 (configuration not stated),outcome,[1],inactive
CC(C)(C)c1cc(O)ccc1O,AC50,[1],16.8 µM (active)
same,AC50,[4],33.7 µM (active)
same,AC50,[9],35.8 µM (active)
same,outcome,[7],inactive
same,outcome,[10],inactive
same,outcome,[8],inactive
same,AC50,[2],79.7 µM (active) and 80.7 µM (active)
same,outcome,[2],inactive
